Results on 13 molecules are retold here after the supplement of paper PMC8975748.

Where a name gives a salt, the structure may show the parent alone.

One experiment concerns Saccharomyces cerevisiae BY4741 SeMeCo community. The experiment can be described thus: z-score of subpopulation abundance vs DMSO median, subpopulation auxotrophic for H; higher = larger share of this subpopulation than in DMSO controls. Conditions: 10 µM; 24 h; SM minimal medium; subpopulation (auxotrophy): H. In short, it runs like this: (§1)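 A Saccharomyces cerevisiae BY4741 community carried four plasmids, each restoring one auxotrophy and encoding a distinct fluorescent protein. It was pre-grown overnight to OD600 1.0, diluted to 0.3, and 70 µl was added to 384-well plates acoustically predosed with library drugs (10 µM final), then grown 24 h in minimal SM medium. Cells were paraformaldehyde-fixed and imaged by automated confocal microscopy, with single-auxotroph fluorescent strains setting thresholds and autofluorescence correction. Each subpopulation's abundance was scored as a z-score against the vehicle-well median.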
On to `C[C@]12CCC3=C4CCC(=O)C=C4CC[C@H]3[C@@H]1CC[C@@]2(O)CC#N` [Dienogest], for which the “z-score of subpopulation abundance” value came to 0.11. As for `C[N+]1(C)CCC(OC(=O)C(O)(c2ccccc2)C2CCCC2)C1` (stereo unspecified) [Glycopyrrolate], the “z-score of subpopulation abundance” value is -0.58. In the case of `NCC[C@H](O)C(=O)N[C@@H]1C[C@H](N)[C@@H](O[C@H]2O[C@H](CN)[C@@H](O)[C@H](O)[C@H]2O)[C@H](O)[C@H]1O[C@H]1O[C@H](CO)[C@@H](O)[C@H](N)[C@H]1O` [Amikacin disulfate], the “z-score of subpopulation abundance” value was -0.3. For `CN1C2CCCC1CC(NC(=O)c1nn(C)c3ccccc13)C2` (stereo unspecified) [Granisetron], the “z-score of subpopulation abundance” value was -1.03. Regarding `COc1ccc2cc3[n+](cc2c1OC)CCc1cc2c(cc1-3)OCO2` [Berberine Sulfate], the “z-score of subpopulation abundance” value was -0.31. Take `CS(=O)(=O)Nc1ccc([N+](=O)[O-])cc1Oc1ccccc1` [Nimesulide]: the “z-score of subpopulation abundance” value is -0.25.

Turning to `COc1cc(O)c(C(=O)Nc2nc(C(=O)NCCN(C(C)C)C(C)C)cs2)cc1OC` [Acotiamide hydrochloride], the “z-score of subpopulation abundance” value came to 0.42.

Regarding `C[C@H]1c2cccc(O)c2C(O)=C2C(=O)[C@]3(O)C(O)=C(C(N)=O)C(=O)[C@@H](N(C)C)[C@@H]3[C@@H](O)[C@@H]21` [Doxycycline monohydrate], the “z-score of subpopulation abundance” value was 0.17.

In the case of `COC(=O)C1=C(C)NC(C)=C(C(=O)OC(C)(C)CN(C)CCC(c2ccccc2)c2ccccc2)C1c1cccc([N+](=O)[O-])c1` (stereo unspecified) [Lercanidipine hydrochloride], the “z-score of subpopulation abundance” value worked out at 2.45. For the molecule `CC(c1cc2ccccc2s1)N(O)C(N)=O` (stereo unspecified) [Zileuton], the “z-score of subpopulation abundance” value was -0.65.

The next experiment shares this test system. The experiment can be described thus: z-score of subpopulation abundance vs DMSO median, subpopulation auxotrophic for LU; higher = larger share of this subpopulation than in DMSO controls. The conditions noted are these: 10 µM; 24 h; SM minimal medium; subpopulation (auxotrophy): LU. In short, it runs like this: as §1
Take `C[C@]12CCC3=C4CCC(=O)C=C4CC[C@H]3[C@@H]1CC[C@@]2(O)CC#N` [Dienogest]: the “z-score of subpopulation abundance” value is -0.52.

Take `NCC[C@H](O)C(=O)N[C@@H]1C[C@H](N)[C@@H](O[C@H]2O[C@H](CN)[C@@H](O)[C@H](O)[C@H]2O)[C@H](O)[C@H]1O[C@H]1O[C@H](CO)[C@@H](O)[C@H](N)[C@H]1O` [Amikacin disulfate]: the “z-score of subpopulation abundance” value is 0.07. `CN1C2CCCC1CC(NC(=O)c1nn(C)c3ccccc13)C2` (stereo unspecified) [Granisetron]: the “z-score of subpopulation abundance” value is -0.92. On to `CCCCCNC(=N)N/N=C/c1c[nH]c2ccc(OC)cc12` [Tegaserod Maleate], for which the “z-score of subpopulation abundance” value came out at 0.84. Same read-out and setting: the figure for `COc1ccc2cc3[n+](cc2c1OC)CCc1cc2c(cc1-3)OCO2` [Berberine Sulfate] is -0.21; for `CS(=O)(=O)Nc1ccc([N+](=O)[O-])cc1Oc1ccccc1` [Nimesulide] it is 0.49; for `COc1cc(O)c(C(=O)Nc2nc(C(=O)NCCN(C(C)C)C(C)C)cs2)cc1OC` [Acotiamide hydrochloride] it is 0.52. Still for that read-out and setting: the figure for `COC(=O)C1=C(C)NC(C)=C(C(=O)OC(C)(C)CN(C)CCC(c2ccccc2)c2ccccc2)C1c1cccc([N+](=O)[O-])c1` (stereo unspecified) [Lercanidipine hydrochloride] is -0.32; for `CC(c1cc2ccccc2s1)N(O)C(N)=O` (stereo unspecified) [Zileuton] it is 0.65. Regarding `O=c1ccn(C2CC(O)C(CO)O2)c(=O)[nH]1` (stereo unspecified) [2-deoxyuridine], the “z-score of subpopulation abundance” value came to 0.31. For `Nc1nc2[nH]cc(CCc3ccc(C(=O)N[C@@H](CCC(=O)O)C(=O)O)cc3)c2c(=O)[nH]1` [Pemetrexed Disodium Hydrate], the “z-score of subpopulation abundance” value came to 1.43.
